Measured values: the supplement of paper PMC9254222
Over roughly 1,100 compounds, “Wnt reporter firefly/Renilla luciferase ratio relative to plate median” has its median near 1.1; the highest 2% begin near 1.6. The sample as a whole holds a higher share of the highest values than the screen did.

Test system: HEK293T (UBE3A T485A transfected, BAR Wnt reporter)
Assay: Wnt reporter firefly/Renilla luciferase ratio relative to plate median (fold (linear ratio)); higher = more Wnt/beta-catenin reporter activation
Details: 24 h
Outline: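 HEK293T cells were seeded at 4500 cells/well in white 384-well plates and grown in DMEM with 10% FBS at 37°C and 5% CO2. The cells were transfected using Fugene 6 with a BAR firefly luciferase Wnt reporter, TK-Renilla and an expression plasmid, and four hours later robots added the chemicals at 0.01–100 uM for 24 h before a Dual-Glo luciferase readout. Wnt activity was taken as the firefly/Renilla ratio and cell health as raw Renilla, each median-centred per plate. Values are averages of four biological replicates.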

Row | Compound | Wnt reporter firefly/Renilla luciferase ratio (concentration: 0.01 uM) | Wnt reporter firefly/Renilla luciferase ratio (concentration: 0.1 uM) | Wnt reporter firefly/Renilla luciferase ratio (concentration: 1 uM) | Wnt reporter firefly/Renilla luciferase ratio (concentration: 10 uM) | Wnt reporter firefly/Renilla luciferase ratio (concentration: 100 uM)
1 | Oc1ccc(Cl)cc1Cc1ccccc1 [Clorophene] | 0.901 | 1.05 | 1.07 | 0.943 | 
2 | CCCCC(C#N)(Cn1cncn1)c1ccc(Cl)cc1 (stereo unspecified) [Myclobutanil] | 0.908 | 1 | 0.933 | 1.09 | 0.269
3 | CCN(CC)N=O [N-Nitrosodiethylamine] |  | 1.12 | 1.13 | 1.27 | 1.82
4 | Nc1c(Cl)c(Cl)nc(C(=O)O)c1Cl [Picloram] | 0.972 | 1.47 | 1 | 1.13 | 1.28
5 | CCCCC(O)(Cn1cncn1)c1ccc(Cl)cc1Cl (stereo unspecified) [Hexaconazole] | 0.917 | 0.897 | 1 | 0.919 | 0.397
6 | O=[N+]([O-])c1c(Cl)c(Cl)c(Cl)c(Cl)c1Cl [Pentachloronitrobenzene] | 0.743 | 0.765 | 1 | 0.856 | 1.26
7 | CCCCCCCCOC(=O)c1ccccc1C(=O)OCCCCCCCC [Dioctyl phthalate] |  | 1.21 | 1.11 | 1.04 | 1.25
8 | CC(Oc1cccc(Cl)c1)C(=O)O (stereo unspecified) [Cloprop] | 1.31 | 1.51 | 1.12 | 1.28 | 1.45
9 | CCCCN(CCCC)SN(C)C(=O)Oc1cccc2c1OC(C)(C)C2 [Carbosulfan] |  | 1.07 | 1.13 | 1.07 | 1.28
10 | COC(=O)N(C(=O)N1CO[C@@]2(C(=O)OC)Cc3cc(Cl)ccc3C2=N1)c1ccc(OC(F)(F)F)cc1 [Indoxacarb] | 0.92 | 0.96 | 1.2 | 0.895 | 0.242
11 | Cc1cc(-c2ccc(N)c(C)c2)ccc1N [3,3'-Dimethylbenzidine] |  | 1.15 | 0.925 | 0.831 | 0.556
12 | Cn1cc(-c2ccccc2)c(=O)c(-c2cccc(C(F)(F)F)c2)c1 [Fluridone] |  | 1.28 | 0.917 | 0.825 | 0.175
13 | Oc1cc(Cl)c(Cl)cc1Cl [2,4,5-Trichlorophenol] |  | 1.12 | 0.917 | 0.962 | 
14 | C=CCOC(=O)c1ccccc1C(=O)OCC=C [Diallyl phthalate] |  | 1.17 | 1.04 | 1.22 | 1.09
15 | COP(=S)(OC)Oc1ccc(SC)c(C)c1 [Fenthion] | 1.02 | 0.993 | 1.04 | 1.08 | 0.984
16 | CCN(CC)C(=O)SCc1ccc(Cl)cc1 [Thiobencarb] | 0.948 | 1.27 | 1.52 | 1.02 | 1.54

Row | Compound | Wnt reporter firefly/Renilla luciferase ratio (concentration: 0.01 uM) | Wnt reporter firefly/Renilla luciferase ratio (concentration: 0.1 uM) | Wnt reporter firefly/Renilla luciferase ratio (concentration: 1 uM) | Wnt reporter firefly/Renilla luciferase ratio (concentration: 10 uM) | Wnt reporter firefly/Renilla luciferase ratio (concentration: 100 uM)
17 | COC(=O)Nc1nc2ccccc2[nH]1 [Carbendazim] |  | 1.09 | 1.16 | 0.661 | 0.13
18 | CCCCc1ccccc1 [Butylbenzene] |  | 0.995 | 1.31 | 1.01 | 0.948
19 | CC(C)CCCCCCCOC(=O)c1ccccc1C(=O)OCCCCCCCC(C)C |  | 0.955 | 1.04 | 1.1 | 1.9
20 | CCOP(=S)(OCC)SCSCC [Phorate] |  | 1.03 | 0.934 | 1.08 | 1.3
21 | CCCN(CCOc1c(Cl)cc(Cl)cc1Cl)C(=O)n1ccnc1 [Prochloraz] | 1.14 | 1.15 | 0.904 | 1.05 | 0.247
22 | CCCCCCOC(=O)c1ccccc1C(=O)OCCCCCC [Dihexyl phthalate] |  | 1.05 | 0.965 | 1.29 | 0.728
23 | CCCCOC(=O)c1ccccc1C(=O)O [Monobutyl phthalate] | 1.07 | 1.12 | 2.24 | 1.14 | 1.75
24 | CNC(=O)ON=C(C)SC [Methomyl] | 0.847 | 1.08 | 1.03 | 0.996 | 1.19
25 | CCCCC(CC)COC(=O)c1ccccc1C(=O)O (stereo unspecified) | 1.04 | 0.861 | 1.04 | 0.979 | 0.821
26 | CC(C)N1C(=O)N(c2ccccc2)CSC1=NC(C)(C)C [Buprofezin] | 1.25 | 1.69 | 1.16 | 1.12 | 0.27
27 | CC(C)=CC1C(C(=O)OCN2C(=O)C3=C(CCCC3)C2=O)C1(C)C (stereo unspecified) [Tetramethrin] | 0.717 | 0.76 | 0.941 | 0.819 | 0.824
28 | CCNc1nc(Cl)nc(NC(C)(C)C#N)n1 [Cyanazine] | 0.787 | 0.905 | 0.962 | 0.88 | 1.15
29 | CC(C)N1C(=O)c2ccccc2NS1(=O)=O [Bentazone] | 1.46 | 0.947 | 0.964 | 0.949 | 0.329
30 | CC(C)Nc1nc(Cl)nc(NC(C)C)n1 [Propazine] | 1.55 | 1.1 | 1.01 | 1.03 | 1.11
31 | CN1C2CC(OC(=O)C(CO)c3ccccc3)CC1C1OC12 (stereo unspecified) [Scopolamine] | 1.61 | 1.56 | 1.15 | 1.24 | 1.26
